# Test results from paper PMC11062922 (Nature Chemical Biology, 2023).
# Assays:
# Set-up in all cases: species or system human, MV4-11 + K-562 + COLO205 + SK-N-BE2 + OVCAR-8
# Details in all cases: read-out: apparent Kd; compound concentrations:100 nM and 1000 nM (sheet 'Samples'); n = 1
# BCR = test system: BCR
# GAK = test system: GAK
# MAPK10 = test system: MAPK10
# MAPK9 = test system: MAPK9
# NQO2 = test system: NQO2
# PIK3CD = test system: PIK3CD
# PRKD1 = test system: PRKD1
# PRKD2 = test system: PRKD2
# PRKD3 = test system: PRKD3
# RIPK2 = test system: RIPK2
# SIK3 = test system: SIK3
# STK16 = test system: STK16
# TGFBR1 = test system: TGFBR1
# TGFBR2 = test system: TGFBR2
# TNIK = test system: TNIK
# ZAK = test system: ZAK
smiles,measurement,setting,value
CN(C)CCOc1ccc(-c2cc(-c3c[nH]nc3-c3ccccn3)ccn2)cc1 [GW835314X],potency estimated from few doses,BCR,668 nM
same,potency estimated from few doses,GAK,151 nM
same,potency estimated from few doses,MAPK10,1410 nM
same,potency estimated from few doses,MAPK9,2050 nM
same,potency estimated from few doses,NQO2,176 nM
same,potency estimated from few doses,PIK3CD,145 nM
same,potency estimated from few doses,PRKD1,161 nM
same,potency estimated from few doses,PRKD2,55.4 nM
same,potency estimated from few doses,PRKD3,52.8 nM
same,potency estimated from few doses,RIPK2,219 nM
same,potency estimated from few doses,SIK3,1800 nM
same,potency estimated from few doses,STK16,1740 nM
same,potency estimated from few doses,TGFBR1,1.84 nM
same,potency estimated from few doses,TGFBR2,149 nM
same,potency estimated from few doses,TNIK,679 nM
same,potency estimated from few doses,ZAK,1820 nM
